ALR inh = human ALR oxidase inhibition via reduced H2O2 | P55789 | purified ALR, DTT oxidation, H2O2 HRP-luminol luminescence | inhibition, % (test concentration not listed) | 290,000 compounds, 3.8% hits;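 active means mean replicate inhibition above about 79%, with every replicate also reaching it, limit read from the data; inconclusive means only one of the two criteria met; inactive means mean below limit and not every replicate reaching it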
Target sequence (P55789 whole entry, looked up): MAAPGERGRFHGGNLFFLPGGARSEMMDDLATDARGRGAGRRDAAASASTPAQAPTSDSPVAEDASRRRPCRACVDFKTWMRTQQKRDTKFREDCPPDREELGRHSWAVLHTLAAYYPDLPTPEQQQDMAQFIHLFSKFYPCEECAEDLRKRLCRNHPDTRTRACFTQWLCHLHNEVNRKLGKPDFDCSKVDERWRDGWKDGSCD
HDAC3 inh = inhibitors of human histone deacetylase 3; O15379; recombinant HDAC3, fluorogenic peptide/trypsin coupled, fluorescence; inhibition, % at 8.3 µM; 320,000 compounds, 0.15% hits; AID 2718; in the data active means inhibition above about 26%, passing the limit was not always enough; inconclusive means no clear call, values can overlap the other calls
GRK2 aptamer HTS = blocks RNA aptamer binding to human GRK2 | P25098 | bead flow cytometry, FAM-aptamer displacement from GRK2 | inhibition of aptamer binding, % at 10 µM | 330,000 compounds, 0.59% hits | AID 488847;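 active means inhibition of aptamer binding above 40%, roughly 3 SD of noise, on plates passing a quality check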;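 further: median bead fluorescence of bound FAM aptamer so fluorescent compounds give negative values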
Rtt109 HAT inh = C. albicans Rtt109 histone acetyltransferase inhibition. inhibition, % at 34.9 µM. Q5AAJ8. 330,000 compounds, 0.16% hits. purified Rtt109/Vps75, ThioGlo CoA-SH fluorescence, 4 h;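 active means inhibition of at least 50% in every replicate; inconclusive means best replicate reaches 50% inhibition but some replicates fall short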
Target sequence (Q5AAJ8 whole entry, looked up): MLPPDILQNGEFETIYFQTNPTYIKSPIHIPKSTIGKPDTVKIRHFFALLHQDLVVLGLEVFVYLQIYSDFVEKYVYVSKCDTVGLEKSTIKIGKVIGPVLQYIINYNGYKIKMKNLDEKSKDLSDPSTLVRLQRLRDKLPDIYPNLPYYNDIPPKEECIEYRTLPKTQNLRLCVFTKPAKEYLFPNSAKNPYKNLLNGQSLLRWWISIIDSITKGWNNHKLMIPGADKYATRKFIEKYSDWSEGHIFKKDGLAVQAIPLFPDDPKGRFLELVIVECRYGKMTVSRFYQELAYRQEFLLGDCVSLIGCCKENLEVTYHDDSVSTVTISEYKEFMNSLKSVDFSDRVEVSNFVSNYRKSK
Efflux pump inh = blocks antifungal efflux pumps in multiplex yeast assay | 330,000 compounds, 0.44% hits | S. cerevisiae Candida pump triplex, Nile Red efflux | inhibition, % at 10 µM | AID 485275;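 active means plate passing quality check with inhibition over a set limit, or well fluorescence over plate mean plus 4 SD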;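 further: Nile Red retained in pooled yeast measured as flow cytometry median fluorescence; higher means more Nile Red kept so more efflux inhibition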
Rce1 inhib = yeast Ras-converting enzyme inhibition | yeast membranes, quenched prenylated peptide cleavage fluorescence | calls only | 290,000 compounds, 0.27% hits | AID 2563;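 active means fall in fluorescence gain of 50% or more versus controls, with final raw signal at or below 3038400; inconclusive means same 50% fall but final raw signal above 3038400; inactive means fall in fluorescence gain under 50%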
Cmpd fluor yeast = compound fluorescence in yeast efflux pump counter-screen; shares compounds with Efflux pump inh; 1,700 compounds, 4% hits; AID 588517; S. cerevisiae AD/pABC3, flow cytometry; fluorescence ratio to DMSO, % at 10 µM;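 active means fluorescence ratio to DMSO above its plate's cutoff, the plate mean ratio plus 5 SD, cut at about 210% in these data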;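 further: unstained yeast with no Nile Red so the signal is compound autofluorescence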
Mdr1 pump inh = Candida Mdr1 efflux pump inhibition; 1,700 compounds, 1% hits; AID 588518; inhibition, % at 10 µM; shares compounds with Efflux pump inh; S. cerevisiae AD/CaMDR1, Nile Red efflux, flow cytometry; in the data active means inhibition above about 26%;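 further: higher means more Nile Red retained so more efflux inhibition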
CaCdr2 efflux inh = blocks the Candida albicans Cdr2 efflux pump in yeast; shares compounds with Efflux pump inh; S. cerevisiae AD/CaCDR2, Nile Red retention, flow cytometry; Nile Red retention ratio vs DMSO, % at 10 µM; 1,700 compounds, 4% hits; AID 588520; in the data active means Nile Red retention ratio vs DMSO above about 190%;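 further: higher ratio means more blocking of Cdr2 efflux of the dye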
CaCdr1 efflux inh = inhibitors of Candida albicans Cdr1 efflux pump; shares compounds with Efflux pump inh; S. cerevisiae AD/CaCDR1, Nile Red efflux, flow cytometry; inhibition, % at 10 µM; 1,700 compounds, 1% hits; AID 588522;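 active means inhibition above the screen-wide mean plus twice its standard deviation, cut at about 32% in these data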
GRK2 inh confirm = human GRK2 inhibition confirmation, cherry pick 1. shares compounds with GRK2 aptamer HTS. bead-bound GRK2, FAM-aptamer displacement, flow cytometry. aptamer displacement, % at 10 µM. 2,000 compounds, 4% hits. AID 504451;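 active means aptamer displacement above 40%, near three times the noise of non-fluorescent compounds, on plates passing quality checks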;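 further: negative values mostly reflect intrinsic compound fluorescence rather than true enhancement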
Aptamer quench 1 = quenches fluorescent RNA aptamer, GRK2 hit artifact. shares compounds with GRK2 aptamer HTS. Fluorescent RNA aptamer beads, quenching, flow cytometry; stronger effect = higher value. fluorescence change (kMESF span), kMESF (concentration not given with the values). 110 tested, under 10 active. AID 504521;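 active means compounds whose bead fluorescence drops by more than 37 kMESF across the dose range, marking them as dye quenchers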
FAM quench CP1 = quenches fluorescent RNA aptamer, GRK2 hit artifact; fluorescence response (% of DMSO), % at 10 µM; shares compounds with GRK2 aptamer HTS; 2,000 tested, under 10 active; Carboxyfluorescein RNA aptamer on beads, flow cytometry quenching; stronger effect = lower value;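 active means compounds that quench the bead-bound fluorescent RNA probe, cutting fluorescence to under half of the solvent control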;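 further: counterscreen run without GRK2 so only probe quenching by compound is measured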
GRK2 CP2 = confirmation of human GRK2 inhibitors binding RNA aptamer site | shares compounds with GRK2 aptamer HTS | 360 tested, under 10 active | inhibition of aptamer binding, % at 10 µM | bead-bound GRK2, FAM-aptamer displacement, flow cytometry;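 active means inhibition of aptamer binding above 40%, about triple the noise seen with nonglowing compounds, on plates passing quality control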;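 further: negative values mostly come from compounds that fluoresce themselves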
FAM quench SP = quenches fluorescent RNA aptamer, GRK2 hit artifact. shares compounds with GRK2 aptamer HTS. carboxyfluorescein RNA aptamer beads, flow cytometry quenching; stronger effect = lower value. AID 588494. 360 tested, under 10 active. fluorescence response vs DMSO, % at 10 µM;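 active means response vs DMSO under 50%, meaning signal dropped by over half, treated as fluorescence quencher; inconclusive means no clear call, values can overlap the other calls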;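 further: labelled aptamer on streptavidin beads without GRK2 as a quench counter-screen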
Each line names hits and unclear results; the compound was inactive in the other large screens (follow-up assays come after a bar, where shown). Rows were chosen to be rich in hits. Some 4.5% of all compounds tested hit in one or more screens of this group.

CC(=NCc1cccnc1)c1c(O)n(-c2ccccc2C)c(=O)[nH]c1=O	Efflux pump inh 1.8 | Cmpd fluor yeast inactive | Mdr1 pump inh inactive | CaCdr2 efflux inh inactive | CaCdr1 efflux inh inactive
CCC(=NCc1cccnc1)c1c(O)n(-c2ccccc2C)c(=O)[nH]c1=O	none (no result: ALR inh)
COC(=O)C1=C(c2c(C)noc2C)C[C@@H]2CC[C@H]1N2C(=O)NCCO	GRK2 aptamer HTS 75.0 (no result: Rce1 inhib) | GRK2 inh confirm inactive | FAM quench CP1 inactive
CC(=NCCN(C)C)c1c(O)n(Cc2ccccc2)c(=O)[nH]c1=O	none
Cc1ccccc1NP(=O)(Oc1ccccc1F)Oc1ccccc1F	none
Clc1ccc(C(c2ccc(Cl)cc2)n2cc[n+](CC(OCc3ccc(Cl)cc3Cl)c3ccc(Cl)cc3Cl)c2)cc1 (stereo not drawn)	Efflux pump inh 90.4 (no result: Rce1 inhib) | Cmpd fluor yeast inactive | Mdr1 pump inh inactive | CaCdr2 efflux inh active | CaCdr1 efflux inh inactive
CCOc1ccccc1-n1c(O)c(C=NCCCN(CC)CC)c(=O)[nH]c1=O	none
CCN(CC)S(=O)(=O)c1ccc(N=Cc2c(O)n(-c3ccccc3)c(=O)[nH]c2=O)cc1	none
CC(C)CNc1c2c(nc3ccccc13)CCC2	none | GRK2 CP2 inactive | FAM quench SP inactive
O=C(c1cn(Cc2ccccc2F)c2ncccc12)C(F)(F)F	none (no result: ALR inh)
CCOc1ccc(N2C(=O)/C(=C/c3ccc(C)o3)C(=O)NC2=S)cc1	Efflux pump inh 0.9 (no result: ALR inh) | Cmpd fluor yeast inactive | Mdr1 pump inh inactive | CaCdr2 efflux inh inactive | CaCdr1 efflux inh inactive
CCOc1ccccc1CN1CCCC(C(=O)c2cc(F)ccc2F)C1 (stereo not drawn)	none (no result: ALR inh)
COC(=O)OCC12CCC(O1)C1(C)C(=O)OCC21 (stereo not drawn)	none
CCC(C)N1C(=O)/C(=C\c2ccc(N3CCCCCC3)cc2)C(=O)NC1=S (stereo not drawn)	none
O=c1[nH]c(CN2CCNCC2)nc2ccccc12	none | GRK2 CP2 inactive | FAM quench SP inactive
Cc1ccc2c(c1)C1CN(C)CCC1N2C(=O)c1ccc(Br)o1 (stereo not drawn)	Efflux pump inh 0.6 (no result: ALR inh) | Cmpd fluor yeast inactive | Mdr1 pump inh inactive | CaCdr2 efflux inh inactive | CaCdr1 efflux inh inactive
Clc1ccccc1Nc1ncnc(-n2cccc2)n1	none
O=C1c2cccc3cccc(c23)C(=O)N1/N=C/c1c(O)n(-c2ccccc2)c(=O)[nH]c1=O	GRK2 aptamer HTS 62.0 | GRK2 inh confirm inactive | FAM quench CP1 inactive
COC(=O)C1=C(c2cccc(OCc3ccccc3)c2)C[C@@H]2CC[C@H]1N2C(=O)NCCc1ccc(F)cc1	HDAC3 inh inconclusive, GRK2 aptamer HTS 98.0 (no result: Rce1 inhib) | GRK2 inh confirm inactive | FAM quench CP1 inactive
Cc1c(N=Cc2c(O)n(CCc3ccc(F)cc3)c(=O)[nH]c2=O)c(=O)n(-c2ccccc2)n1C	none
CCNC(=O)[C@H]1O[C@@H](n2cnc3c(N)ncnc32)[C@H](O)[C@@H]1O	none | GRK2 inh confirm inactive | FAM quench CP1 inactive
COC(=O)C1=C(c2ccc(S(C)(=O)=O)cc2)C[C@@H]2CC[C@H]1N2C(=O)NCc1ccc(C(F)(F)F)cc1	none
O=c1c2ccccc2nc(-c2ccccc2)n1-c1ccccc1	none (no result: ALR inh)
O=c1c2ccccc2[se]n1-c1ccccc1	Rtt109 HAT inh inconclusive, Efflux pump inh 4.0 (no result: ALR inh, HDAC3 inh) | Cmpd fluor yeast inactive | Mdr1 pump inh inactive | CaCdr2 efflux inh inactive | CaCdr1 efflux inh inactive
CCC(C)N1C(=O)/C(=C\c2cc3c4c(c2)CCCN4CCC3)C(=O)NC1=S (stereo not drawn)	ALR inh 98.7, Efflux pump inh 0.7 | Cmpd fluor yeast inactive | Mdr1 pump inh inactive | CaCdr2 efflux inh inactive | CaCdr1 efflux inh inactive
CCOC(=O)c1c(-n2c(C)cc(/C=C3\C(=O)NC(=O)N(C)C3=O)c2C)sc2c1CCCC2	none
CCOC(=O)c1c(/N=C/c2c(O)n(-c3ccccc3F)c(=S)[nH]c2=O)sc2c1CCCC2	GRK2 aptamer HTS 54.0 (no result: ALR inh) | GRK2 inh confirm inactive | FAM quench CP1 inactive
CCOC(=O)c1c(/N=C/c2c(O)n(-c3ccc(F)cc3)c(=S)[nH]c2=O)sc2c1CCCC2	HDAC3 inh inconclusive
COc1ccc(CN2CCNCC2)c(OC)c1OC	none | GRK2 inh confirm inactive | FAM quench CP1 inactive
O=C(Nc1c(F)cc(F)cc1F)c1cccn(Cc2ccccc2)c1=O	Efflux pump inh 0.8 | Cmpd fluor yeast inactive | Mdr1 pump inh inactive | CaCdr2 efflux inh inactive | CaCdr1 efflux inh inactive
COc1ccccc1-n1c(O)c(/C=C2\C=Nc3ccccc32)c(=O)[nH]c1=O	none
Cc1nc2c(=O)n(C)c(=O)nc-2n(C)n1	GRK2 aptamer HTS 41.0 | GRK2 inh confirm 62.5 | Aptamer quench 1 inactive | FAM quench CP1 inactive
CC1(O)CCN2C(=O)CCc3cccc1c32 (stereo not drawn)	ALR inh 97.4, GRK2 aptamer HTS 41.0 (no result: Rce1 inhib) | GRK2 inh confirm inactive | FAM quench CP1 inactive
Cc1cc(/C=C2\C(=O)NC(=O)N(c3ccc(Cl)cc3)C2=O)c(C)n1-c1sc2c(c1C#N)CCCC2	Efflux pump inh 0.8 | Cmpd fluor yeast inactive | Mdr1 pump inh inactive | CaCdr2 efflux inh inactive | CaCdr1 efflux inh inactive
Cc1ccccc1OP(N)(=O)Oc1ccccc1C	GRK2 aptamer HTS 52.0 | GRK2 inh confirm inactive | FAM quench CP1 inactive
CN1CCN(Cc2nc3ccccc3c(=O)[nH]2)CC1	none

Screens as filed in PubChem BioAssay.
